Assay results: PubChem BioAssay (NCI)
Where “and” joins values, the source holds several entries; their conditions need not be identical. Equal entries are not always repeated. Compounds without any hit were thinned out: in the full panel of roughly 83,000, 20% have a hit.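 Method: cells in 96-well plates; compound added at one concentration; 48 h incubation; percent growth measured; values under 10 scored active.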 Calls of active or inactive are those of the source.

How the values were obtained:
Test in all cases: NCI-60 one-dose screen, 48 h (100 = growth as untreated, 0 = no growth, -100 = all killed)
HCT-15 colon = details: 10 µM unless noted
HT29 colon = details: 10 µM unless noted
SNB-75 CNS = details: 10 µM unless noted
SNB-19 CNS = details: 10 µM unless noted
U251 CNS = details: 10 µM unless noted
PC-3 prostate = details: 10 µM unless noted
SK-MEL-5 melanoma = details: 10 µM unless noted
UACC-62 melanoma = test system: UACC-62 melanoma
LOX IMVI melanoma = details: 10 µM
SK-MEL-28 melanoma = details: 10 µM unless noted
SK-MEL-2 melanoma = details: 10 µM unless noted
EKVX NSCLC = details: 10 µM unless noted
SN12C renal = details: 10 µM unless noted
UO-31 renal = details: 10 µM unless noted
TK-10 renal = test system: TK-10 renal
ACHN renal = details: 10 µM unless noted
CAKI-1 renal = details: 10 µM unless noted
A498 renal = details: 10 µM unless noted
CCRF-CEM leukemia = details: 10 µM unless noted
MOLT-4 leukemia = details: 10 µM unless noted

Measured: growth

CC1(C)OC2C(COC(c3ccccc3)(c3ccccc3)c3ccccc3)OC(c3c[nH]c4c(N)ncnc34)C2O1 (stereo unspecified)
inactive: HCT-15 colon 55.3% | HT29 colon 46.4% | SNB-75 CNS 61.9% | SNB-19 CNS 66.1% | U251 CNS 56.7% | PC-3 prostate 25% | SK-MEL-5 melanoma 60.8% | UACC-62 melanoma; 10 µM unless noted 65.2% | LOX IMVI melanoma 54.8% | SK-MEL-28 melanoma 66.8% | SK-MEL-2 melanoma 69.8% | EKVX NSCLC 55.3% | SN12C renal 50.1% | UO-31 renal 58.3% | TK-10 renal; 10 µM unless noted 84.2% | ACHN renal 52.2% | CAKI-1 renal 56.6% | A498 renal 74.7% | CCRF-CEM leukemia 36.3%

OC(Cc1cc(CC(O)(C(F)(F)F)C(F)(F)F)nc(CC(O)(C(F)(F)F)C(F)(F)F)c1)(C(F)(F)F)C(F)(F)F
inactive: SNB-19 CNS 16% | SK-MEL-28 melanoma 26.5% | EKVX NSCLC 16% | TK-10 renal; 10 µM unless noted 22.1%
active: HCT-15 colon 9.46% | HT29 colon -12.1% | SNB-75 CNS -8.76% | U251 CNS -60.2% | PC-3 prostate 4.38% | SK-MEL-5 melanoma -83.3% | UACC-62 melanoma; 10 µM unless noted -10.6% | LOX IMVI melanoma 0.881% | SK-MEL-2 melanoma -28.3% | SN12C renal 4.86% | UO-31 renal 6.74% | ACHN renal 0.867% | CAKI-1 renal 4.5% | A498 renal -18.8% | CCRF-CEM leukemia 7.23% | MOLT-4 leukemia -8.17%

CCN(CC)CCNc1ccc([N+](=O)[O-])c2sc3ccccc3c(=O)c12
inactive: HCT-15 colon 23% | SNB-75 CNS 34.8% | SNB-19 CNS 34.8% | U251 CNS 22.8% | PC-3 prostate 27.3% | SK-MEL-5 melanoma 21.1% | UACC-62 melanoma; 10 µM unless noted 35.7% | LOX IMVI melanoma 19.4% | SK-MEL-28 melanoma 35.4% | SK-MEL-2 melanoma 21.6% | EKVX NSCLC 23.1% | SN12C renal 28.5% | TK-10 renal; 10 µM unless noted 63.7% | A498 renal 43.7% | CCRF-CEM leukemia 38% | MOLT-4 leukemia 12.1%
active: HT29 colon 9.13% | UO-31 renal -10% | ACHN renal 6.41% | CAKI-1 renal -0.017%

OC(c1cc(-c2ccc(Cl)cc2)nc2c(Cl)cccc12)C1CCCCN1 (stereo unspecified)
active: HCT-15 colon -58.1% | HT29 colon -86.3% | SNB-75 CNS -81.2% | SNB-19 CNS -69.9% | U251 CNS -89% | PC-3 prostate -94.4% | SK-MEL-5 melanoma -0.885% | UACC-62 melanoma; 10 µM unless noted -75.9% | LOX IMVI melanoma -76.6% | SK-MEL-28 melanoma -94.6% | SK-MEL-2 melanoma -91% | EKVX NSCLC -32.9% | SN12C renal -70.3% | UO-31 renal -74.5% | TK-10 renal; 10 µM unless noted -75.9% | ACHN renal -65.3% | CAKI-1 renal -72.5% | A498 renal 9.48% | CCRF-CEM leukemia -59.1% | MOLT-4 leukemia -57.5%

CC(CSc1n[nH]c(=S)s1)c1ccccc1 (stereo unspecified)
inactive: HCT-15 colon 110% | HT29 colon 126% | SNB-75 CNS 85.1% | SNB-19 CNS 102% | U251 CNS 107% | PC-3 prostate 102% | SK-MEL-5 melanoma 103% | UACC-62 melanoma; 10 µM unless noted 108% | LOX IMVI melanoma 97.6% | SK-MEL-28 melanoma 116% | SK-MEL-2 melanoma 130% | EKVX NSCLC 107% | SN12C renal 101% | UO-31 renal 77.4% | TK-10 renal; 10 µM unless noted 116% | ACHN renal 116% | A498 renal 108% | MOLT-4 leukemia 91.2%

COc1cc(/C=C2\SC(=S)N(/C=C/c3nc4ccccc4[nH]c3=O)C2=O)cc(OC)c1OC
active: UO-31 renal 2.14%
inactive: HCT-15 colon 91.7% | HT29 colon 90.6% | SNB-75 CNS 66.9% | SNB-19 CNS 97.5% | U251 CNS 81.8% | PC-3 prostate 95.2% | SK-MEL-5 melanoma 82.7% | UACC-62 melanoma; 10 µM unless noted 81.9% | LOX IMVI melanoma 56.7% | SK-MEL-28 melanoma 90.5% | SK-MEL-2 melanoma 81.1% | EKVX NSCLC 84.6% | SN12C renal 98.2% | TK-10 renal; 10 µM unless noted 70.1% | ACHN renal 82.4% | CAKI-1 renal 87.2% | A498 renal 60% | CCRF-CEM leukemia 91.7% | MOLT-4 leukemia 91.2%

NC(CS/C(Cl)=C/Cl)C(=O)O (stereo unspecified)
inactive: HCT-15 colon 85.5% | HT29 colon 86.8% | SNB-75 CNS 103% | SNB-19 CNS 85.9% | U251 CNS 84.7% | PC-3 prostate 64.1% | UACC-62 melanoma; 10 µM unless noted 77.4% | SK-MEL-28 melanoma 73% | SK-MEL-2 melanoma 53.7% | EKVX NSCLC 81.4% | SN12C renal 87% | UO-31 renal 82.6% | TK-10 renal; 10 µM unless noted 117% | ACHN renal 95.2% | CAKI-1 renal 89.6% | CCRF-CEM leukemia 66.5%
active: SK-MEL-5 melanoma -60.9% | LOX IMVI melanoma -57.3% | A498 renal -60%

CC(C)=CCCC(C)C1=C(O)C(=O)C(C)=CC1=O (stereo unspecified)
inactive: HT29 colon 83.6% | SNB-75 CNS 113% | SNB-19 CNS 98.7% | U251 CNS 81.3% | PC-3 prostate 90.8% | SK-MEL-5 melanoma 88.7% | UACC-62 melanoma; 10 µM 103% | LOX IMVI melanoma 59.1% | SK-MEL-2 melanoma 92.9% | EKVX NSCLC 122% | SN12C renal 106% | CAKI-1 renal 88.4% | A498 renal 92.9%
active: HCT-15 colon 1.72% | UACC-62 melanoma; 100 µM -98.4% and -93.3% | UO-31 renal -98.3% | TK-10 renal; 10 µM 5.08% | TK-10 renal; 100 µM -99.3% and -84.7% | ACHN renal -39% | CCRF-CEM leukemia -29.2%
